# PubChem BioAssay (NCATS)
# Records with an inconclusive call do not appear. A call without a number means that no potency is given here. Calls of active or inactive are those of the source. Calls come from the whole dose curve.
# Experiment: Primary qHTS for Vero E6 cytotoxicity: counterscreen for inhibitors of SARS-S pseudo-typed particle cell entry (AID 1479150)
# Details: cell viability; series mostly up to 57.1 µM
row,Structure (SMILES),Potency
1,COc1ccc(C(=O)N2CCN(c3ccc4c(c3)CCC(=O)N4)CC2)cc1OC,inactive
2,OCC(O)COc1ccc(Cl)cc1 (stereo not drawn),inactive
3,CC(=O)OCC(=O)[C@@]12OC3(CCCC3)O[C@@H]1C[C@H]1[C@@H]3CCC4=CC(=O)C=C[C@]4(C)[C@@]3(F)[C@@H](O)C[C@@]12C,inactive
4,O=S(O)CNc1ccc(S(=O)(=O)c2ccc(NCS(=O)O)cc2)cc1,inactive
5,CN(C(=O)CO)c1c(I)c(C(=O)NCC(O)CO)c(I)c(C(=O)NCC(O)CO)c1I (stereo not drawn),inactive
6,CC(Oc1ccccc1)C(=O)N[C@@H]1C(=O)N2[C@@H]1SC(C)(C)[C@@H]2C(=O)O (stereo partly drawn),inactive
7,CC(=O)NC(C=O)C(O)C(O)[C@H](O)CO (stereo partly drawn),inactive
8,CNC(=O)C[C@@H](N)C(=O)N[C@@H](C(=O)N[C@@H]1C(=O)N2[C@@H]1SC(C)(C)[C@@H]2C(=O)O)c1ccc(O)cc1,inactive
9,C[C@@H]1C[C@H]2[C@@H]3C[C@H](F)C4=CC(=O)C=C[C@]4(C)[C@@]3(F)[C@@H](O)C[C@]2(C)[C@@]1(O)C(=O)COC(=O)C(C)(C)C,inactive
10,CN(C)C=Nc1c(I)cc(I)c(CCC(=O)O)c1I,inactive
11,Nc1nc(CC(=O)Nc2ccc(CCNC[C@H](O)c3ccccc3)cc2)cs1,inactive
12,CCCCC(CC)COC(=O)c1ccc(Nc2nc(Nc3ccc(C(=O)OCC(CC)CCCC)cc3)nc(Nc3ccc(C(=O)OCC(CC)CCCC)cc3)n2)cc1 (stereo not drawn),inactive
13,CCCCC[C@H](O)/C=C/[C@@H]1[C@@H](C/C=C/CCCC(=O)O)[C@@H](O)C[C@H]1O,inactive
